Shown are actives, neighbours in structure and some others; about 21% of the full set was active somewhere.
IL1B secr inh – inflammasome signaling inhibition, IL-1 beta readout. activity change, % at 57.5 µM. THP-1 LPS/ATP IL-1B secretion, AlphaLISA, 16 h; hits give low values. hit rate 4.7% among 360,000; in the data active = activity change below about -50%; inconclusive = mostly about -30% to -49%
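Secreted IL-1B measured by AlphaLISA bead assay after 16 h compound exposure of THP-1 cells; compounds (final up to 57.5 uM) added 1 h before LPS (250 ng/mL) and ATP (1.25 mM) stimulation; lower signal means less secretion.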
RORg inh – ROR gamma (mouse) transcription inhibition. AID 2551. Drosophila S2 Gal4-RORgamma UAS-luciferase reporter, 20 h. Potency, µM (series often up to 53.6 µM), most hits filed as inhibitors. P51450. hit rate 5.4% among 310,000; also: nearly all actives have a fitted effect of over 60% in size
Target sequence (P51450 whole entry, looked up, the tested form may be a part): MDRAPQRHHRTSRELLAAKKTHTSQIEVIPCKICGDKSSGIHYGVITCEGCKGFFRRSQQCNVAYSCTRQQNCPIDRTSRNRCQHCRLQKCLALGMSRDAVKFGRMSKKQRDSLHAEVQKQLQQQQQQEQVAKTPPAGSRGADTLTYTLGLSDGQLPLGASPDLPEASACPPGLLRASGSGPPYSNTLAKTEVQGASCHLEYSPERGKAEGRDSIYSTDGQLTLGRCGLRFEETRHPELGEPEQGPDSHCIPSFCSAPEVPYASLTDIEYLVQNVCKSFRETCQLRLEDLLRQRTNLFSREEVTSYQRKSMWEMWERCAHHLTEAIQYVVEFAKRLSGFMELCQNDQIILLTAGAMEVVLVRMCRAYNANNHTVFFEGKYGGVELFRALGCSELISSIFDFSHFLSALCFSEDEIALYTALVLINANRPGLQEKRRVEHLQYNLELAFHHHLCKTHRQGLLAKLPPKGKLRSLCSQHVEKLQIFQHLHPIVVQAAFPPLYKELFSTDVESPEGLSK
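A Gal4/UAS one-hybrid system in insect cells: metallothionein-promoter Gal4–ROR gamma fusion plus Photinus luciferase reporter. Copper sulfate 700 uM final, 20 hr ambient incubation, luminescent detection after 10 min with reagent.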
ELG1 DNA repair – blocks ELG1-dependent DNA repair in HEK293T cells; HEK293T ELG1-luciferase reporter, luminescence, 16 h; DNA damage induced by 5-fluorouridine; Potency, µM (doses to about 46.1 µM), actives largely listed as inhibitors; hit rate 2.3% among 330,000; AID 504467; also: nearly all actives have a fitted effect of over 55% in size
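HEK293T cells expressing luciferase-tagged ELG1 (2,000/well) received 5-Fluorouridine plus compound or DMSO for 16 hr at 37 °C. Luciferase was read by ONE-Glo luminescence after 30 min at room temperature.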
DT40 TDP1 no CPT – qHTS for Inhibitors of human tyrosyl-DNA phosphodiesterase 1 (TDP1): qHTS in cells in absence of CPT | DT40 Tdp1-/- hTDP1 cells, no CPT, ATP luminescence, 48 h | hit rate 15% among 420,000 | Potency, µM (series often up to 46.2 µM), most hits filed as inhibitors | AID 686978, 2013; also: nearly all actives have a fitted effect of over 55% in size
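Readout: luminescence from CellTiter-Glo after 30 min in the dark at RT. Cells: DT40 Tdp1-/- with stable hTDP1, 400/well. Exposure: compounds alone, ≥48 hr, 37 °C.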
VP16 counter – Gal4-VP16 reporter inhibition counter-screen | hit rate 3.5% among 310,000 | Potency, µM (series often up to 53.6 µM), actives largely listed as inhibitors | Drosophila S2 Gal4-VP16 UAS-luciferase, luminescence, 20 h;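 also: Gal4-VP16 expression switched on by copper sulfate through the metallothionein promoter; nearly all actives have a fitted effect of over 50% in size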
DT40 TDP1 CPT – growth inhibition of DT40 Tdp1-/-;hTDP1 cells with camptothecin (screen for TDP1 inhibitors). chicken DT40 Tdp1-/-;hTDP1 cells + 20 nM CPT, ATP luminescence, 48 h. Potency, µM (doses to about 46.2 µM), hits mostly inhibitors. hit rate 12% among 420,000. AID 686979; also: nearly all actives have a fitted effect of over 55% in size
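Chicken DT40 Tdp1-/- cells complemented with human TDP1, 400 cells/well, exposed to compounds plus 20 nM camptothecin for at least 48 h at 37 C; viability read as ATP content by CellTiter-Glo luminescence.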
Hits are given with their value; n = inactive; u = inconclusive; x = not tested or not shown. Unless noted, calls follow the shape of the dose curve; as a rule, active = well fitted curve in the direction sought with a large enough effect; inconclusive = small, poorly fitted or top-dose-only effect, or another doubt; inactive = no such curve, though single readings can be large; an effect the other way counts as inactive or inconclusive.

SMILES	IL1B secr inh	RORg inh	ELG1 DNA repair	DT40 TDP1 no CPT	VP16 counter	DT40 TDP1 CPT
O=C(NCCCN1CCOCC1)c1ccccc1N1C(=O)[C@@H]2Cc3c([nH]c4ccccc34)C(c3cccc(Cl)c3)N2C1=O (stereo partly drawn)	n	n	u	10µM	n	9.2µM
COc1ccc(C(=O)NCc2ccccc2CN2CCCC2)cc1S(=O)(=O)Nc1ccc(C)cc1	n	x	n	u	x	u
CCOc1ccc(NC(=O)Cn2c(=O)n(CC(=O)NCCc3ccccc3)c(=O)c3sccc32)cc1	x	x	x	n	x	n
CC1=Nc2cc(C(=O)NCCCN3CCOCC3)ccc2Sc2c(C)ccc(C)c21	-73	n	u	u	n	u
Cc1ccc(NC(=O)CN(C)C(=O)c2cc(-c3ccccc3)nn2-c2ccccc2)cc1	n	x	n	u	x	u
Cc1ccc(SCc2nc(-c3ccc(C(=O)Nc4cc(C)ccc4C)cc3)oc2C)cc1	x	x	x	8.2µM	x	8.2µM
COc1ccc(NC(=O)c2cccc(N3C(=O)c4cccc([N+](=O)[O-])c4C3=O)c2)cc1	n	n	u	n	n	n
CCOc1ccc(C2C(C(N)=O)=C(C)Nc3nc(SCc4ccccc4F)nn32)cc1 (stereo not drawn)	x	x	x	n	x	n
CC1(C(=O)NC2CCN(Cc3ccccc3)CC2)CCN1Cc1ccc2ccccc2c1 (stereo not drawn)	n	x	x	u	x	u
Cc1cccc(NC(=O)c2cc(-c3c(C)cc(C)cc3O)n[nH]2)c1	n	n	u	n	n	n
CCC(=O)NC(=S)Nc1ccccc1C(F)(F)F	n	x	x	n	x	n
O=C(N/N=C/C(Br)=C/c1ccccc1)c1ccncc1	-83.6	n	u	1.64µM	n	1.64µM
CCCC(=O)Nc1ncnc2c1ncn2C1OC2COP(=O)(O)OC2C1OC(=O)CCC (stereo not drawn)	x	n	x	x	n	x
CCN(CC)S(=O)(=O)c1ccc2c(c1)N(CC(=O)N1CCN(c3cccc(C(F)(F)F)c3)CC1)C(=O)CO2	x	x	x	21µM	x	u
CCN(CC)CCCNC(=S)N(Cc1cccnc1)Cc1cc2cccc(C)c2[nH]c1=O	u	n	n	n	n	n
Cc1oc2ncn(C)c(=O)c2c1C(=O)N1CCN(c2cccc(C(F)(F)F)c2)CC1	x	x	x	n	x	n
COc1ccccc1NC(=O)c1cc2c(C)nn(-c3ccccc3)c2s1	x	x	x	23.1µM	x	u
CCN(C(=S)NCc1ccccc1)c1cccc2ccccc12	n	7.1µM	n	n	u	u
COc1ccc(-c2c3c(nc4sc(C(=O)Nc5ccccc5)c(N)c24)CCC3)cc1	u	x	x	u	x	n
OC(COCCC12CC3CC(CC(C3)C1)C2)CN1CCCC1 (stereo not drawn)	n	u	n	u	n	18µM
Cc1ccnc(SCc2cc(=O)c(OC(=O)c3ccc(Cl)c([N+](=O)[O-])c3)co2)n1	n	10µM	21µM	n	11µM	n
COc1cccc(CN(C)C(=O)c2cc(S(=O)(=O)NC3CCCCC3)ccc2C)c1OC	n	x	n	n	x	u
COc1ccc(C)cc1NC(=O)Cn1c(=O)ccc2cc(S(=O)(=O)N3CCCC3)ccc21	x	x	x	21µM	x	21µM
Cc1ccc2cc3cc(C(=O)NCCCN4CCCC4)oc3nc2c1	-51	n	u	n	n	n
COc1ccc(-n2cnnc2SCC(=O)Nc2cc(C(C)(C)C)nn2-c2ccccc2)cc1	n	n	20.6µM	n	n	n
SMILES	IL1B secr inh	RORg inh	ELG1 DNA repair	DT40 TDP1 no CPT	VP16 counter	DT40 TDP1 CPT
CC(NC(=O)COc1ccc(S(=O)(=O)N2CCCC2)cc1)c1ccccc1 (stereo not drawn)	n	n	n	n	n	n
COc1cccc2cc(-c3nnc(SCC(=O)Nc4ccc(NC(C)=O)cc4)n3C)oc12	n	n	n	n	n	n
CCOC(=O)C1=C[C@@H](C(C)(C)C)N(S(=O)(=O)c2ccc(C)cc2)[C@H]1c1ccc(C)cc1	n	x	x	12µM	x	13µM
CCN(c1ccccc1)S(=O)(=O)c1ccc(Cl)c(NC(=O)CSc2nnc(C)s2)c1	n	n	n	u	n	u
COc1ccc(OC)c(S(=O)(=O)Nc2cc3c4c(c2)CC(=O)N4CCC3)c1	n	x	n	14.6µM	x	u
O=C(Nc1nc2n(n1)C(c1ccc(F)cc1)C=C(c1ccccc1)N2)c1ccc(Cl)cc1 (stereo not drawn)	x	x	x	18µM	x	u

From PubChem
